The results in this text go back to PubChem BioAssay.

Calls of active or inactive are those of the source.

The test system of assay [1] is PRMT1 (protein arginine N-methyltransferase 1). As to the kind of experiment: PRMT1 binders on small-molecule microarrays, primary screen, biochemical, small-molecule microarray, 635 nm fluorescence (AID 1088).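 Also: binding of Prmt1 protein to compounds spotted on small-molecule microarray slides.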 The following applies: small-molecule microarray binding, higher = more signal.
The nature of assay [2]: yeast growth modulation, basal conditions, primary screen, YJM789 clinical isolate, OD600, 24 h (AID 1089).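 Also: growth of clinical yeast isolate S. cerevisiae YJM 789 seeded 1000 cells per well; test concentration not given here.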 The note with it: S. cerevisiae YJM789 growth, higher = more signal, called active from +8 up or from −8 down.
The nature of assay [3]: fission yeast growth modulation, primary screen, strain 972, OD600, 24 h, no modulator (AID 1090).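 Also: basal condition with compound alone and no growth modifier present; test concentration not given here.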 The following applies: S. pombe 972 growth, higher = more signal, called active from +8 up or from −8 down.
A short description of assay [4]: S. cerevisiae growth modulation with rapamycin, primary screen, strain BY4716, OD600, 96 h (AID 1091). Also: test concentration not given here. The following applies: higher = more signal, called active from +8 up or from −8 down.
Assay [5] addresses Torsin-1A-interacting protein 2 (Homo sapiens) (UniProt Q8NFQ8). As to the kind of experiment: LULL1 binders on small-molecule microarray, primary screen, cell lysate, human LULL1 lysate, 635/667 nm fluorescence (AID 1092).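 Also: probe is lysate of COS7 cells overexpressing human LULL1; score merges per-feature 667 nm fluorescence with signal-to-noise.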 The following applies: hLULL1 lysate binding, 635 nm fluorescence, higher = more signal.
Assay [6] is described as follows: E. coli growth modulation, two-sided OD650, primary screen, E. coli filamentation project, strain DRC41, 24 h (AID 1093).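 Also: MC1000 strain lacking acrAB efflux and sulA so SOS filamentation is blocked; test concentration not given here.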 The note with it: OD650, 24 h, higher = more signal, called active from +8 up or from −8 down.
A short description of assay [7]: small-molecule microarray binders of probe aLefty2, primary screen, biochemical, biotinylated probe, 635/667 nm fluorescence (AID 1094).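 Also: score merges spot fluorescence near 667 nm with spot signal-to-noise ratio.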 The note with it: higher = more signal.
In assay [8] the test system is Noggin (protein binding on small-molecule microarray). Put plainly: Noggin binders on small-molecule microarray, primary screen, biochemical, 635/667 nm fluorescence (AID 1095).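 Also: score merges 667 nm feature fluorescence with signal to noise over triplicate slides.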 The following applies: 635 nm fluorescence, higher = more signal.
Assay [9] concerns the target Neurogenic locus notch homolog protein 3 (Homo sapiens) (UniProt Q9UM47). As to the kind of experiment: NOTCH3 binders on small-molecule microarray, primary screen, biochemical, 635/667 nm fluorescence (AID 1096). The following applies: NOTCH3 binding, 635 nm fluorescence, higher = more signal.
Assay [10] in a line: small-molecule microarray binders of probe aEGFR, primary screen, biochemical, biotinylated probe, 635/667 nm fluorescence (AID 1097).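 Also: probe is a biotinylated anti-EGFR antibody binding compounds printed on slides; score combines fluorescence near 667 nm and signal to noise of each spot.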 The note with it: higher = more signal.
Assay [11] relates to Plasmodium falciparum Sir2 (PF13_0152, Sir2A). Put plainly: pfSir2 binders on small-molecule microarrays, primary screen, biochemical, small-molecule microarray, 635 nm fluorescence (AID 1098).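 Also: score merges spot fluorescence intensity with its signal-to-noise ratio.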 The following applies: small-molecule microarray binding, fluorescence 635 nm; higher = more signal.
The nature of assay [12]: small-molecule microarray binders of probe aDKK1, primary screen, biochemical, biotinylated probe, 635/667 nm fluorescence (AID 1099).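 Also: score merges 667nm spot fluorescence with signal to noise across triplicate slides; reference of the scale not given here.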 The note with it: higher = more signal.
The nature of assay [13]: small-molecule microarray binders of probe aCHRDL2, primary screen, biochemical, biotinylated probe, 635/667 nm fluorescence (AID 1100). The following applies: higher = more signal.
Assay [14] in a line: splicing luciferase reporter signal modulators, primary screen, spliceosome inhibition project, cell-based, HEK293, splice +/- reporter (AID 1101).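 Also: HEK293 cells carrying a splicing-competent luciferase reporter gene; test concentration not given here.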 The following applies: luminescence, 24 h, higher = more signal, called active from +8 up or from −8 down. A general note: Reporter assays use an easily measured gene product as a stand-in for the process of interest.
For assay [15], the target named is Fibroblast growth factor 10 (Homo sapiens) (UniProt O15520). Put plainly: FGF10 binders on small-molecule microarrays, primary screen, biochemical, small-molecule microarray, 635 nm fluorescence (AID 1102). The note with it: FGF10 binding, fluorescence 635 nm, higher = more signal.
Assay [16] relates to glycogen synthase kinase-3 (GSK3A per assay name; protocol says GSK3B). Put plainly: GSK3 binders on small-molecule microarrays, primary screen, biochemical, small-molecule microarray, 635 nm fluorescence, GSK3A (AID 1103). Also: the record names both GSK3A and GSK3B. The note with it: small-molecule microarray binding, fluorescence 635 nm; higher = more signal.
Assay [17] concerns the target Epidermal growth factor receptor (Homo sapiens) (UniProt P00533). As to the kind of experiment: EGFR binders on small-molecule microarrays, primary screen, biochemical, small-molecule microarray, 635 nm fluorescence (AID 1104).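 Also: score merges 667 nm emission intensity with spot signal to noise over triplicate slides.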 The following applies: EGFR binding, higher = more signal.
Assay [18] concerns the target Follistatin-related protein 3 (Homo sapiens) (UniProt O95633). As to the kind of experiment: FSTL3 binders on small-molecule microarrays, primary screen, biochemical, small-molecule microarray, 635 nm fluorescence (AID 1105).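 Also: score merges emission near 667 nm and signal to noise per printed spot across three slides.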 The note with it: FSTL3 binding, higher = more signal.
In assay [19] the target is Dickkopf-related protein 1 (Homo sapiens) (UniProt O94907). As to the kind of experiment: DKK1 binders on small-molecule microarrays, primary screen, biochemical, small-molecule microarray, 635 nm fluorescence scan (AID 1106).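 Also: score merges emission near 667 nm with signal to noise over three replicate slides.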 The note with it: DKK1 binding, higher = more signal.
The subject of assay [20] is Inhibin beta A chain (activin A). Put plainly: INHBA (activin A) binders on microarrays, primary screen, biochemical, small-molecule microarray, 635 nm fluorescence scan (AID 1107).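 Also: mouse activin A protein probed at 4.33 µg/mL on printed slides; score merges bound-protein fluorescence near 667 nm with spot signal-to-noise.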 The following applies: small-molecule microarray binding, higher = more signal.

Chain of Neurogenic locus notch homolog protein 3 (Homo sapiens) (Q9UM47 whole entry, looked up): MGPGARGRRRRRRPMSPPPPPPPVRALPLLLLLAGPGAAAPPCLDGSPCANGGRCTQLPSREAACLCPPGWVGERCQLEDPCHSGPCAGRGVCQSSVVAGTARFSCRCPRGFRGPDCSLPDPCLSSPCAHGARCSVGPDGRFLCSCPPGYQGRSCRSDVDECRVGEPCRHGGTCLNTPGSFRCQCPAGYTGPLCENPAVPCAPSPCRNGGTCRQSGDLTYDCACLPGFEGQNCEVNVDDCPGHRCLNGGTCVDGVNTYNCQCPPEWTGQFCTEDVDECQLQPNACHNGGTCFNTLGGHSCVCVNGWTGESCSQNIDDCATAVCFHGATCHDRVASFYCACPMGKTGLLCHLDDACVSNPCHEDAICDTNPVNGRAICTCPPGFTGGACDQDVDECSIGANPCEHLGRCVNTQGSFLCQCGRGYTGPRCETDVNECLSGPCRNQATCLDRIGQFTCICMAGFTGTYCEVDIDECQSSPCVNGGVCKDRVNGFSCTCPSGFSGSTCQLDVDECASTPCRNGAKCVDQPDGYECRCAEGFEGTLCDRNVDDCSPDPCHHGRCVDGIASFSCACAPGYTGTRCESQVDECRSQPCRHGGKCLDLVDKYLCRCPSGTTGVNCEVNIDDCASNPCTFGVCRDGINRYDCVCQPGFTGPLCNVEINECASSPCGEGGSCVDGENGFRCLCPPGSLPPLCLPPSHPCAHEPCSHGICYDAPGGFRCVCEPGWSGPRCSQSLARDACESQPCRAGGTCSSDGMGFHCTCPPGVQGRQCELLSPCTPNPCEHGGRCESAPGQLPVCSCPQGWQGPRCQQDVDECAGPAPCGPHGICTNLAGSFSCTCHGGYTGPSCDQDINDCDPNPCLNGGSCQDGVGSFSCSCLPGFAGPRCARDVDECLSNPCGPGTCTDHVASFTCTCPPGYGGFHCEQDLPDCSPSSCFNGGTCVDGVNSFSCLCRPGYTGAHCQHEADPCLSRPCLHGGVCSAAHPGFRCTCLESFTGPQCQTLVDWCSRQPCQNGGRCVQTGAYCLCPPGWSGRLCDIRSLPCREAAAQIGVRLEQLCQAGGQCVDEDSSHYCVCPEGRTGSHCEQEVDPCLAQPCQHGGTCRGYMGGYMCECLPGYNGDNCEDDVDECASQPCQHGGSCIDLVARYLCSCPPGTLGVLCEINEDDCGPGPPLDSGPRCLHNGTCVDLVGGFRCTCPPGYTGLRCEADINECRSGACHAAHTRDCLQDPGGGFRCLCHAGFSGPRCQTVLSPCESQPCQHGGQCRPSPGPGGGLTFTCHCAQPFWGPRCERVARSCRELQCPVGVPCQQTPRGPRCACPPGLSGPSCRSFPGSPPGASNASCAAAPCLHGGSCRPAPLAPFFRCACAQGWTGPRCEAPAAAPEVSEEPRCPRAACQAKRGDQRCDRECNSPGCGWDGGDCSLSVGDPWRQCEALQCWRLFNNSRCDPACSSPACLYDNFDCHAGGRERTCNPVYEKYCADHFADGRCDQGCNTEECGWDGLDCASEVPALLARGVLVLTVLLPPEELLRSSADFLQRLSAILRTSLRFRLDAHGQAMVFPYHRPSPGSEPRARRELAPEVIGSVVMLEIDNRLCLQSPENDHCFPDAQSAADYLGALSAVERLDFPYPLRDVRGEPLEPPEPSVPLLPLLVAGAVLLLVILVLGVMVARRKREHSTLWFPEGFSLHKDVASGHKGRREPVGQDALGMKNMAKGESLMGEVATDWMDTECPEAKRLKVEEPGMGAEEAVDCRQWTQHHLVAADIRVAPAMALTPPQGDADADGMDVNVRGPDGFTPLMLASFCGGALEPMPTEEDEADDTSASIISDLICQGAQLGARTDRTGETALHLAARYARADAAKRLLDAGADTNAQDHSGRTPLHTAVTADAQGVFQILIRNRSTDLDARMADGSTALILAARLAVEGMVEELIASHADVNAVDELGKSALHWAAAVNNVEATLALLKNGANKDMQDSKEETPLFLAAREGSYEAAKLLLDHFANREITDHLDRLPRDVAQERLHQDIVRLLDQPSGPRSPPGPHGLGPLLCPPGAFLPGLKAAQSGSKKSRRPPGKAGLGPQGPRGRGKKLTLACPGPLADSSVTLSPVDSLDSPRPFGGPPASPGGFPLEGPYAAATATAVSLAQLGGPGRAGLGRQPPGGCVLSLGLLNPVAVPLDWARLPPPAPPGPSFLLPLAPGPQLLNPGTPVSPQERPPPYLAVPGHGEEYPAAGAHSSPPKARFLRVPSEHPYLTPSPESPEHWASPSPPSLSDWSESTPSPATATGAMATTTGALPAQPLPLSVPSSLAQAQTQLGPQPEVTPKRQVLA
Chain of Follistatin-related protein 3 (Homo sapiens) (O95633 whole entry, looked up): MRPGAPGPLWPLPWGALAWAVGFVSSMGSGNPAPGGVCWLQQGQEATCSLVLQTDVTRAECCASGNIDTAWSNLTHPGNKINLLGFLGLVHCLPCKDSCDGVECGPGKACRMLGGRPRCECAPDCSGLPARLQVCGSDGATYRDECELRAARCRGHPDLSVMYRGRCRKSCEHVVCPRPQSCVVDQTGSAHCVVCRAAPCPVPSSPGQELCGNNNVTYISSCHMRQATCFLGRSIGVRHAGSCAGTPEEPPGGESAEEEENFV
Chain of Fibroblast growth factor 10 (Homo sapiens) (O15520 whole entry, looked up): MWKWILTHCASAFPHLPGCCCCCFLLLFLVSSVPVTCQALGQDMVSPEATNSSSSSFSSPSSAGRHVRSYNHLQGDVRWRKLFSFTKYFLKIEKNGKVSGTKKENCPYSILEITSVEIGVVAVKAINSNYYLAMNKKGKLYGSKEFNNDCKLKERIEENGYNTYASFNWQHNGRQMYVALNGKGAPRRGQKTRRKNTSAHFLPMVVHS
Chain of Torsin-1A-interacting protein 2 (Homo sapiens) (Q8NFQ8 whole entry, looked up): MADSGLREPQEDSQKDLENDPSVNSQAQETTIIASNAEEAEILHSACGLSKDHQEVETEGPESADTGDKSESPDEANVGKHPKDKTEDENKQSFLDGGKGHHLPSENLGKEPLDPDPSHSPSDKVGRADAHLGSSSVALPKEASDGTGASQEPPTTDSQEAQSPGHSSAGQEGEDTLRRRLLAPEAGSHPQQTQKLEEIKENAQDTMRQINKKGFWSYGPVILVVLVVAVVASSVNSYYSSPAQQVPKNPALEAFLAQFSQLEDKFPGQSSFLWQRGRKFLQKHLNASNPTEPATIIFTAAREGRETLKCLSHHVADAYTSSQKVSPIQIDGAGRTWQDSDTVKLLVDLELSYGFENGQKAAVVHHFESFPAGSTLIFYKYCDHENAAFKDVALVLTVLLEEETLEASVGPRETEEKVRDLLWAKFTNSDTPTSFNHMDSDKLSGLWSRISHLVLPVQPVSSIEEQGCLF
Chain of Dickkopf-related protein 1 (Homo sapiens) (O94907 whole entry, looked up): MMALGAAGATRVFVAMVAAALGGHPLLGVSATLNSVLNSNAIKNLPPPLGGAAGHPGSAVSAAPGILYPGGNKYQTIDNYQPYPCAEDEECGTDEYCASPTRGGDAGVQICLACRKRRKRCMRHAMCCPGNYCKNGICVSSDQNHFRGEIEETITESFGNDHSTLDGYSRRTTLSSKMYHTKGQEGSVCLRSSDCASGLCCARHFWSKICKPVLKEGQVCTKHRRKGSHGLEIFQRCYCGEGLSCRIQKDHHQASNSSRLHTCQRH
Chain of Epidermal growth factor receptor (Homo sapiens) (P00533 whole entry, looked up): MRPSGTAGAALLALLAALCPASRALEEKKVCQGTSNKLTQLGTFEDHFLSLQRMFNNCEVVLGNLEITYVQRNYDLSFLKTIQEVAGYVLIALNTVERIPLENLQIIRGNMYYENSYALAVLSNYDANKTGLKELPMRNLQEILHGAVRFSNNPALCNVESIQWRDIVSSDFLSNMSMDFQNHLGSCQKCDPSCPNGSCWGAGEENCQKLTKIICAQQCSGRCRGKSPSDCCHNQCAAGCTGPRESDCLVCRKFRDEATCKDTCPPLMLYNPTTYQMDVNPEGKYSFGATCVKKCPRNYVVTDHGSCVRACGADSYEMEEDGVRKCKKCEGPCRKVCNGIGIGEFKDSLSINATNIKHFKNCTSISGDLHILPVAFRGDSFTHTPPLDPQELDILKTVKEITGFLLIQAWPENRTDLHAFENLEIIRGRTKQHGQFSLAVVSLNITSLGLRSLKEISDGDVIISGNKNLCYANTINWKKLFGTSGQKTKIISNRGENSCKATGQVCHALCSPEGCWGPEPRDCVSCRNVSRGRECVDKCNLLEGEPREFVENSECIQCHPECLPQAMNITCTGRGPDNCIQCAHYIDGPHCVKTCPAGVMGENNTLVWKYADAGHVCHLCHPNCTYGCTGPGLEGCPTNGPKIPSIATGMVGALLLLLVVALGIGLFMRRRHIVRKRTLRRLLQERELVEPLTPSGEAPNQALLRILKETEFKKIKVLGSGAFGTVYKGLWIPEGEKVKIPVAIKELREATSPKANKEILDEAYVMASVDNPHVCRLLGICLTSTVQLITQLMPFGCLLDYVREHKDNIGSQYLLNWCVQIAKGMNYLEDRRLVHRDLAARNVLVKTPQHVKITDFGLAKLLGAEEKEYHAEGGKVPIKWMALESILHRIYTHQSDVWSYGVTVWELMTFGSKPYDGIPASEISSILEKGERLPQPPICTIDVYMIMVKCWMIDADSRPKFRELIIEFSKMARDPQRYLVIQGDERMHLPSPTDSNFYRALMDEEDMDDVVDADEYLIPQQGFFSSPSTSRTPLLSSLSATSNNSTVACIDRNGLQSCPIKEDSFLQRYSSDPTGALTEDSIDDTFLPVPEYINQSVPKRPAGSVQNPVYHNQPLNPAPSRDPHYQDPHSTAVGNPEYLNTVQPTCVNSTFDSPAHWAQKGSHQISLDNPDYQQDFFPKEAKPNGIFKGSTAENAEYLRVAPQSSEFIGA

On to `CC(C)CN1C(=O)[C@@]2(c3ccc([N+](=O)[O-])cc3)CC(=O)N(CC34CC5CC(CC(C5)C3)C4)[C@@H]2c2ccc(CO)cc21`, for which the composite z-score is -0.297 in assay [1]; 0.295 in assay [5]; -0.239 in [7]; -1.21 in assay [8]; -0.506 in assay [9]; -0.256 in assay [10]. The composite z-score in assay [11] is 0.984; in assay [12] it was 0.185; in [13], 0.807; in [15] it was -1.02; in [16], -0.853; in assay [17], -1.72. In addition, the composite z-score is -1.09 in assay [18], -1.48 in assay [19] and 0.2 in assay [20]. In addition, the z-score in [2] is 0.275 (inactive); in assay [3], 0.0569 (inactive); in assay [4] it was -1.32 (inactive); in [6] it was -1.55 (inactive); in [14], -0.668 (inactive).
Regarding `CCCCC(=C=CC[C@@H](O)c1ccc(OCCO)cc1)C[C@@H](O)COCc1ccccc1`, the composite z-score is 0.989 in assay [1]; 0.146 in assay [5]; -0.166 in assay [7]; 1.14 in [8]; -0.198 in assay [9]; -0.18 in [10]. Also, the composite z-score in assay [11] is 1.27; in [12], -0.338; in [13] it was -0.212; in [15], 1.01; in [16], -0.0016; in assay [17], -0.3. Besides, the composite z-score in assay [18] amounted to 0.245; in assay [19], 0.111; in assay [20], 0.856. Besides, the z-score is -1.24 (inactive) in assay [2]; -2.39 (inactive) in [3]; -1.07 (inactive) in assay [4]; 1.69 (inactive) in assay [6]; -0.784 (inactive) in assay [14].
`C[C@]1(C(=O)NC2CC2)c2ccccc2C(=O)N(Cc2ccc(OC(F)(F)F)cc2)[C@H]1c1ccc(CO)cc1`: the composite z-score in assay [1] was -0.613; in assay [5], 1.77; in assay [7], -0.128; in [8], -0.221; in [9], -0.943; in assay [10], -0.169. Besides, the composite z-score in assay [11] is -0.419; in assay [12], -0.0414; in [13] it was 0.755; in [15], -0.326; in assay [16] it was -0.0882; in assay [17] it was -0.617. Besides, the composite z-score is -0.409 in [18], -0.758 in [19] and 0.781 in assay [20]. In addition, the z-score in assay [2] is -0.352 (inactive); in assay [3] it was -0.0814 (inactive); in [4], -0.439 (inactive); in assay [6], 0.735 (inactive); in [14], 0.765 (inactive).
As to `COc1ccc(C(O)C2C=CC3C(=O)N(c4ccccc4)C(=O)C3N2Nc2ccccc2)cc1OCc1ccccc1` (stereo not given), the composite z-score in assay [1] amounted to 1.57; in [5], 3.53; in assay [7], 0.104; in [8], 0.88; in assay [9], 1.03; in assay [10], 0.0386. Besides, the composite z-score in [11] is 0.964; in [12], 0.294; in [13], 0.77; in [15], 1.21; in assay [16], 1.29; in assay [17], -0.0831. The composite z-score is 1.29 in assay [18], -0.0662 in [19] and 0.726 in assay [20]. In addition, the z-score is -0.177 (inactive) in assay [2]; 1.3 (inactive) in assay [3]; 0.25 (inactive) in [4]; -1.2 (inactive) in [6]; 0.161 (inactive) in [14].
With `NCCCCCNC(=O)[C@@H]1C[C@@H]2C(=O)N[C@@H](CCCCN)C(=O)N2[C@@H]1c1cccc(OCCO)c1`, the composite z-score was 0.61 in assay [1]; 0.557 in assay [5]; 0.119 in assay [7]; 0.878 in assay [8]; 0.702 in [9]; -0.0306 in assay [10]. The composite z-score in [11] was 0.858; in assay [12], 1.24; in assay [13], 0.826; in [15] it was 0.699; in assay [16], 0.642; in [17], -0.0511. Further, the composite z-score turned out to be 1.44 in assay [18], 0.969 in assay [19] and 0.428 in assay [20]. For the same compound, the z-score in assay [2] was 0.656 (inactive); in assay [3], 0.212 (inactive); in [4], -0.0182 (inactive); in assay [6] it was 0.767 (inactive); in assay [14] it was -0.107 (inactive).
